Bioassay records (PubChem)
Shown are actives, neighbours in structure and some others; about 2.4% of the full set was active somewhere.
NOD2 RIPK2 PPI: NOD2-RIPK2 protein interaction inhibition; CHO BLA complementation NOD2-RIPK2, CCF4 ratio; inhibition, % at 4.98 µM; O43353; AID 624267; actives 0.38% (n = 360,000); in the data active means inhibition above about 21%;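 further: 0% = vehicle only and 100% = reference blocker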
Target sequence (O43353 whole entry, looked up): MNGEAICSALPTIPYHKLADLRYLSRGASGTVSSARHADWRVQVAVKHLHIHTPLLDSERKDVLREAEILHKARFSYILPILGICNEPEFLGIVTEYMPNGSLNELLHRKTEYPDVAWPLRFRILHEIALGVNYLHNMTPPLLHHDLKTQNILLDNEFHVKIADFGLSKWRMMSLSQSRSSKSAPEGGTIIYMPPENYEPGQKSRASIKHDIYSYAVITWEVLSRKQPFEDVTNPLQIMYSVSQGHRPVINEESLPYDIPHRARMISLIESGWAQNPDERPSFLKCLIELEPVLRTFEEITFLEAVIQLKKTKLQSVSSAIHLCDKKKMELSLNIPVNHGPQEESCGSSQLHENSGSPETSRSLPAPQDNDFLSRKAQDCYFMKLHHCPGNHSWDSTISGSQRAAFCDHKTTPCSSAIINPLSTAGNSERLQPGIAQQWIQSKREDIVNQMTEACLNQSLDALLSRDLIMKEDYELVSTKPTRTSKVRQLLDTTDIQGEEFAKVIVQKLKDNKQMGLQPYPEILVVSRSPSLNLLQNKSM
TLR4 MyD88 comp: inhibitors of human TLR4-MyD88 binding; inhibition, % at 8.4 µM; actives 0.18% (n = 200,000); O00206+Q99836; HeLa CL3-4 TLR4/MyD88 BLA complementation, FRET ratio; in the data active means inhibition above about 25%;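 further: 0% = vehicle and 100% = reference inhibitor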
ABHD5-PLIN5 inh: inhibitors of human ABHD5-perilipin-5 interaction. inhibition, % at 4 µM. Split G. princeps luciferase complementation, luminescence, 4 h. AID 602281. actives 0.78% (n = 360,000);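 active means inhibition above the mean inhibition across every tested compound plus 3 SD, cut at about 22% in these data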;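 further: 0% = DMSO only wells and the 100% control is not disclosed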
m5-HT2A agonist: mouse HTR2A agonism via beta-arrestin recruitment | P35363 | CHO-K1 mHTR2A beta-arrestin complementation, luminescence; percent of 30 µM serotonin response | activation, % at 7.6 µM | actives 0.66% (n = 360,000) | AID 624169;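 active means activation above a run cutoff, the mean activation of all tested compounds plus 3 SD, cut at about 14% in these data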;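 further: 0% = plate median of compound wells and 100% = 30 µM serotonin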
CRFR2-BP antag: blocks CRF-induced signaling of the CRF-BP/CRF-R2 complex; HEK293 CRF-R2/CRF-BP, CRF-induced calcium fluorescence; inhibition, % at 11.8 µM; actives 0.59% (n = 350,000); AID 588475;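 active means inhibition of the ligand-induced calcium signal above about 50% at the single tested concentration, limit read from the data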
TLR9-MyD88 block: blocks human TLR9 binding to MyD88; Q9NR96+Q99836; actives 0.21% (n = 340,000); inhibition, % at 4.98 µM; AID 504734; CHO BLA complementation TLR9-MyD88, CCF4 FRET ratio;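 active means inhibition above the mean over all tested compounds plus 3 SD, cut at about 21% in these data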;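 further: 0% = DMSO only wells and 100% = clavulanate BLA inhibitor control wells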
* marks the source's active call; other numbers are inactive results; x = no result given.

SMILES | NOD2 RIPK2 PPI | TLR4 MyD88 comp | ABHD5-PLIN5 inh | m5-HT2A agonist | CRFR2-BP antag | TLR9-MyD88 block
O=C(/C=C/c1ccncc1)c1ccc(NC(=O)c2ccccc2F)cc1 | 64* | 9 | 95* | 0 | 10 | 25*
Cn1c(=O)cc(OCC(=O)NCc2ccccn2)c2ccccc21 | 16 | 8 | 73* | -3 | 22 | -5
O=C(NCc1cn2ccccc2n1)C1CCC(=O)N(Cc2ccccc2F)C1 (stereo not drawn) | 2 | x | 3 | 3 | 61* | -4
O=S(=O)(c1ccccc1)c1cnc(-c2ccccc2)nc1N1CCCCC1 | 0 | -1 | -5 | -4 | 2 | 10
N#Cc1ccc2c(c1)nnn2-c1ccccc1 | -15 | x | 2 | -7 | 9 | x
COCCCn1c(SCC(=O)Nc2ccccc2F)nnc1-c1ccoc1C | 5 | x | 2 | 2 | 103* | -9
N#Cc1nc(Nc2cccc(Cl)c2)c2ncn(C3CCCC3)c2n1 | 6 | x | 3 | 4 | 97* | -7
Cn1c(-c2ccc(-c3ccccc3)cc2)c[nH]c1=S | 4 | -18 | -18 | -8 | 108* | -6
CCCCN1C(=O)C(=O)NC[C@@H]1CC1CCCCC1 | -8 | x | 10 | 0 | x | x
COc1ccc(CCNC(=O)CN(c2cc([N+](=O)[O-])ccc2OC)S(C)(=O)=O)cc1OC | -2 | 5 | -1 | 2 | 10 | 2
CCCNC(=O)c1ccc(CN2CCc3ccccc3C2)cc1 | -2 | -1 | 2 | -1 | 85* | 4
CC/C(=C(\c1ccc(O)cc1)c1ccc(OCCN(C)C)cc1)c1ccccc1 | 0 | x | 4 | -4 | -22 | -16
O=C(Cn1ccc(=O)[nH]c1=O)c1ccc([N+](=O)[O-])o1 | -8 | x | 6 | 3 | 7 | -4
COc1ccc(-c2noc(-c3cc4ccccc4oc3=O)n2)cc1 | x | 1 | x | x | x | x
Cc1c(C(=O)OCCOC(C)C)[nH]c2c1C(=O)CC(c1ccco1)C2 (stereo not drawn) | 3 | 6 | 30* | -2 | 2 | 8
Cc1cc(=O)n2[nH]c(C)c(-c3ccccc3)c2n1 | -12 | -2 | 4 | 0 | -39 | -9
CSc1ccccc1NC(=O)Cn1ccsc1=N | -1 | -8 | -2 | 1 | -3 | -4
COC(=O)c1ccc2nc(-c3ccc(OC)c(OC)c3)c(Cc3cccc(F)c3)n2c1 | 0 | x | -3 | 6 | x | x
O=C(COC(=O)c1ccncc1)Nc1cc(S(=O)(=O)N2CCOCC2)ccc1Cl | -7 | x | -6 | -1 | 67* | -5
COC(=O)c1cccc(-n2c(CCC(=O)O)ccc2-c2cccs2)c1 | -3 | x | 22 | 4 | -7 | -2
c1ccc2sc(-n3cc(C4CCCCC4)nn3)nc2c1 | -1 | x | -2 | 0 | x | x
Cc1onc(-c2ccccc2)c1C(=O)Nc1ccc(N2CCOCC2)cc1 | -7 | 14 | -5 | -10 | -8 | 8
Clc1ccc2nncn2n1 | -3 | 15 | 0 | -3 | 77* | -6
O=S(=O)(c1ccccc1)c1cnn(-c2ccccc2)c1-c1ccc(F)cc1 | 1 | -1 | -4 | -6 | 51* | -2
CCN(CC)C(=O)[C@H]1CC(CC(=O)NC/C=C(\C)CCC=C(C)C)C(=O)N2CCc3c([nH]c4ccc(OC)cc34)[C@]12C (stereo partly drawn) | -14 | x | 6 | 1 | 78* | -8
Cc1ccc(S(=O)(=O)NNC(=S)Nc2cccc(F)c2)cc1 | -4 | x | -1 | 11 | 93* | 5
C=CCCCCCCCCc1nc(SCC(C)=O)n[nH]1 | -17 | x | -4 | 1 | 21 | 7
